Reference: PMC10726135, “HNF4α isoforms regulate the circadian balance between carbohydrate and lipid metabolism in the liver”
Whole data set: some 18,000 sequences, median “log2 normalized intensity” near 0.39, cut for the highest 2% near 6.6. What follows is part of a selection rich in the highest values, with near analogues and random picks from the rest.

biological target: T1, HNF4alpha2 (COS-7 nuclear extract) (Homo sapiens, UniProt P41235 1-474); assay: protein-binding microarray; COS-7 nuclear extract on double-stranded Agilent 4x180k PBM; binding buffer, salt, pH and temperature not given in the material; high values mean tight binding; details: chain copies: 2; label: 3' end of strand 1 on the slide; dsDNA, one strand shown
T1 sequence: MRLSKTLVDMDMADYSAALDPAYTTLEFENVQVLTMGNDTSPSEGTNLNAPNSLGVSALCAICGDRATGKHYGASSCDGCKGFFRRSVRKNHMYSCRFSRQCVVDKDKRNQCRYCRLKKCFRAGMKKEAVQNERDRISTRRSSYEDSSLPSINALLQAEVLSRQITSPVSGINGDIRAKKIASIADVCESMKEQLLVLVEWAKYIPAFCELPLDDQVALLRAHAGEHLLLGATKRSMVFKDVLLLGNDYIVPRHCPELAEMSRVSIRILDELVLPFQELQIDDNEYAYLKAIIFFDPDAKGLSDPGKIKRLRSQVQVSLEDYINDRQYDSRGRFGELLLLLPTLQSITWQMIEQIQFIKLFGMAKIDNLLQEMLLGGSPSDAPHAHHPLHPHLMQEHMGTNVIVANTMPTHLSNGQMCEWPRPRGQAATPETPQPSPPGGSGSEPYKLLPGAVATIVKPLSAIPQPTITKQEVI
Procedure, shortened: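 Binding signal was defined as the normalized, background-corrected gProcessedSignal reported by Agilent software. It came from nuclear extracts of COS-7 cells transiently transfected with a human HNF4α isoform expression vector, applied to a custom Agilent SurePrint G3 4x180k array. That array held ~44,000 test sequences in quadruplicate as double-stranded ~60-nt oligonucleotides, and bound HNF4α was imaged at 2-µm resolution on an Agilent G2565CA scanner.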

Sequence | binding signal [log2 normalized intensity]
AGGGACTTTGATCTTCTTACCCCTTTGCTGGCCTAGGGAGATTAGAGTATCGGTCGA | 2.86
CATCTGAACTCTTCATGGACTCCTCTTATCGCCTAGGGAGATTAGAGTATCGGTCGA | 1.6
CTATGTCAGGCCATTTCACCTTTGCCCTGTGCCTAGGGAGATTAGAGTATCGGTCGA | 6.82
AGAGCAAGGGTCAAGGGTCATTTGTTTTTAGCCTAGGGAGATTAGAGTATCGGTCGA | 5.91
CCAGGGACTTTGAACACTTCTTTGTTACTTGCCTAGGGAGATTAGAGTATCGGTCGA | 2.44
AGTGCTGCATGCAAAAAGGCTGACCTTTGAGCCTAGGGAGATTAGAGTATCGGTCGA | 7.82
TACACCTGGGGGCTTCCCAACTCCATTATCGCCTAGGGAGATTAGAGTATCGGTCGA | -0.261
TTTCAAGAATGGAGAAAACAACATTCCTTGGCCTAGGGAGATTAGAGTATCGGTCGA | -0.213
TAGCCTTATCTCAGATGAGACTTTGGACTTGCCTAGGGAGATTAGAGTATCGGTCGA | 7.96
GCCACCTTGGTGAGAGATTAAACATGCTCTGCCTAGGGAGATTAGAGTATCGGTCGA | 0.469
TATGGATAGGCACATATTGGATCTCTGGTAGCCTAGGGAGATTAGAGTATCGGTCGA | 0.865
CGAGTCAAGGGTCAATCCTCTCTTTGGAATGCCTAGGGAGATTAGAGTATCGGTCGA | 2.31
TCCCCACTTATTACCGGTGTGACTTTGGTTGCCTAGGGAGATTAGAGTATCGGTCGA | 2.1
CTATTGCAGTAACGGCAGGGTTGTGCAGGAGCCTAGGGAGATTAGAGTATCGGTCGA | 0.453
TTAACAAGCATTTTGTTCCCATTGATCATTGCCTAGGGAGATTAGAGTATCGGTCGA | 1.23
GCATCAGGGTCCACAAGGGTTTAAATCTGAGCCTAGGGAGATTAGAGTATCGGTCGA | 1.03
CCCTCCTTAAGACCTAGATGGAATGTTGTGGCCTAGGGAGATTAGAGTATCGGTCGA | 1.29
GTAATGACATGCAGTATGGGGACTTTGGACGCCTAGGGAGATTAGAGTATCGGTCGA | 5.99
GGAACCCCACCCCCACGCCCCCCAGCGGAAGCCTAGGGAGATTAGAGTATCGGTCGA | 7.16
GTGGGTGCCAAACAAAAAGGGCAAAGGTCAGCCTAGGGAGATTAGAGTATCGGTCGA | 8.12
GCAGAGCAGTTTAGAGAAAGGGTCAAAGGTGCCTAGGGAGATTAGAGTATCGGTCGA | 5.29
AAAACATATTTGCATAATGGAGCAAAGGTCGCCTAGGGAGATTAGAGTATCGGTCGA | 5.4
CATGTGGGTCCAAAGAACATTGCATTCCTTGCCTAGGGAGATTAGAGTATCGGTCGA | 1.55
GTCAGAGTGCTGCATGCAAAAAGGCTGACCGCCTAGGGAGATTAGAGTATCGGTCGA | 1.41
AGGCCCCAGCCACGCCCTCTAACCCAGGTTGCCTAGGGAGATTAGAGTATCGGTCGA | 3.08
CTCCCTTTGATGCGGTCAGAGTTCATTTGGGCCTAGGGAGATTAGAGTATCGGTCGA | 3.48
ATGAAGATATATTCCTTCAGGAAGGCCTGTGCCTAGGGAGATTAGAGTATCGGTCGA | 0.708

Sequence | binding signal [log2 normalized intensity]
CCACATTCTGAGACTAAAGAGTACACAAAGGCCTAGGGAGATTAGAGTATCGGTCGA | -0.922
ATTGTGATTCCTGTGATACCTTCTTTGCCTGCCTAGGGAGATTAGAGTATCGGTCGA | 1.13
TATTTGGATAATGTGCCCTTTGTACCTGGGGCCTAGGGAGATTAGAGTATCGGTCGA | 7.01
TGTAACTAACAACTGACCTTGCAGGCCAGGGCCTAGGGAGATTAGAGTATCGGTCGA | -0.838
GCACTGATAAGCGTATTTCAACCTTTGATCGCCTAGGGAGATTAGAGTATCGGTCGA | 7.8
GCAATGTGGACTTTGTCCTGTGGGCTGTAAGCCTAGGGAGATTAGAGTATCGGTCGA | 7.35
GCCTGTCAGGCCCAGAAACACTGAACCTTGGCCTAGGGAGATTAGAGTATCGGTCGA | 1.63
CAGCCTGGAGGAGGGCGAGGCCGAGCCTCAGCCTAGGGAGATTAGAGTATCGGTCGA | -0.906
CCCTCAGCAACTGCAAGGCTGACCCGTGAAGCCTAGGGAGATTAGAGTATCGGTCGA | 1.4
TTTCTCCTCTCTGGGCTTCCATTGTGATTCGCCTAGGGAGATTAGAGTATCGGTCGA | 1.02
GCTGGTTGCCCCTTTGACCCTCGGGCCTCCGCCTAGGGAGATTAGAGTATCGGTCGA | 5.62
CCTGTCCAAAGGTCATCTGTCACTCTAGATGCCTAGGGAGATTAGAGTATCGGTCGA | 5.47
GAATTTGGACTTTGCACTAAAAGCCATGAGGCCTAGGGAGATTAGAGTATCGGTCGA | 5.86
TAAGATTCTGGTCAAAGGTCAATGAAGCTCGCCTAGGGAGATTAGAGTATCGGTCGA | 5.93
ACAGTTCTGATACATTGGACAACTGTACTTGCCTAGGGAGATTAGAGTATCGGTCGA | 2.1
CCCCCAGTGGAATGTGCCCTTTGACCTCTCGCCTAGGGAGATTAGAGTATCGGTCGA | 9.72
CCCATCCGCAGTGGGAGAGCAAGGGTCAAGGCCTAGGGAGATTAGAGTATCGGTCGA | 3.57
TGCCCTTTGCCTGGTGATCTTTGTTAGACCGCCTAGGGAGATTAGAGTATCGGTCGA | 2.7
CTGTTGGTGACTGACCCTGATCCCTCCCTGGCCTAGGGAGATTAGAGTATCGGTCGA | 3.18
CGACCTTTGCTCCCGACTCTGAGGCTCCATGCCTAGGGAGATTAGAGTATCGGTCGA | 4.94
GCATTCCACCAAATCTTACCTAAGGAAGTTGCCTAGGGAGATTAGAGTATCGGTCGA | -0.954
GTGCTCCCTCCCCCTGCATGAACCTTTGCTGCCTAGGGAGATTAGAGTATCGGTCGA | 3.19
GTCTGCTGCCCAGACACACAATATTATGTTGCCTAGGGAGATTAGAGTATCGGTCGA | -0.79
GAATAATCCCCTCCTGGACTTTGGTCTCATGCCTAGGGAGATTAGAGTATCGGTCGA | 7.15
CCTCTTGCGTGTTATCTATGGAACATGGACGCCTAGGGAGATTAGAGTATCGGTCGA | 2.24
CAAAGGACATTTCTAAAAATAGCCTTACTTGCCTAGGGAGATTAGAGTATCGGTCGA | -0.901
TCAGATAGCTTTAGCCGGACTTTGTCCTTTGCCTAGGGAGATTAGAGTATCGGTCGA | 7.78
